Mdm2-MdmX inh – inhibitors of human Mdm2/MdmX interaction | O15151+Q00987 | SaOS-2 split-luciferase Mdm2/MdmX complementation, luminescence | actives 3% (n = 330,000) | inhibition, % at 8 µM;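 active = inhibition of at least 50% at 8 µM in the primary screen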
Gli-Sufu antag – antagonists of Gli-Sufu signaling; Sufu-KO-LIGHT fibroblasts, Gli luciferase reporter luminescence; inhibition, % at 5 µM; actives 0.74% (n = 340,000); AID 588413;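 active = inhibition above about 55%, limit read from the data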
Jurkat NFkB inh – lowers PMA/ionomycin-induced NF-kB signal in Jurkat cells. actives 0.53% (n = 330,000). inhibition, % at 4 µM. PMA/ionomycin-induced NF-kB luciferase reporter, luminescence; in the data active = inhibition above about 50%
Shn3 3UTR inh – Schnurri-3 reporter inhibition in Clone20 osteoblasts. actives 0.52% (n = 360,000). Clone20 osteoblast Shn3 3'UTR firefly luciferase, 24 h. inhibition, % at 12.5 µM. AID 588674;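 active = mean inhibition of at least 75% with every replicate also reaching 75%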
697 NFkB inh – inhibitors of the PMA/ionomycin-induced NF-kB reporter in 697 B cells; actives 0.33% (n = 330,000); inhibition, % at 4 µM; 697 B-cell NF-kB luciferase reporter, 16 h; in the data active = inhibition above about 35%
Gli-Sufu confirm – confirmation of Gli-SUFU pathway antagonists | Sufu-KO-LIGHT cells, Gli luciferase reporter, luminescence | inhibition, % at 5 µM | actives 40% (n = 2,500) | AID 602428 | shares compounds with Gli-Sufu antag;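 active = mean inhibition at 5 µM reaching about 45%, limit read from the data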
Gli cytotox – cytotoxic in Gli-SUFU antagonist counter-screen; actives 32% (n = 2,500); shares compounds with Gli-Sufu antag; cytotoxicity, % at 5 µM; Sufu-KO-LIGHT cells cytotoxicity, ATP luminescence;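 active = mean cytotoxicity at 5 µM above about 25%, limit read from the data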;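 note: cells exposed to compound overnight for roughly 16 to 18 hours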
Wnt3a cs – Wnt3a reporter inhibition counter-screen. Wnt-LIGHT cells, Wnt3a-driven luciferase reporter, luminescence. inhibition, % at 6.25 µM. shares compounds with Gli-Sufu antag. actives 20% (n = 2,500);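 active = mean inhibition above about 25%, limit read from the data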
Large screens that a line does not name were inactive (follow-up assays come after a bar, where shown). This is a sample that favours compounds with a hit; in the whole collection about 3.8% have one here.

Cc1ccc2cc(C)c3nnc(SCC(=O)Nc4nc5c(s4)CCCC5)n3c2c1C	none
CC(C)(C)NC(=O)C(=O)NNC(=O)c1cccc(F)c1	Gli-Sufu antag 83.9 | Gli-Sufu confirm inactive | Gli cytotox inactive | Wnt3a cs inactive
O=C(CSc1nnc2ccc(-c3ccccn3)nn12)Nc1ccccc1F	none
O=C(c1ccc(F)cc1)C1CCN(C(=S)NCC2CCCO2)CC1 (stereo not given)	Gli-Sufu antag 63 | Gli-Sufu confirm inactive | Gli cytotox inactive | Wnt3a cs inactive
CCN(Cc1ccccc1)C(=O)c1cc(-c2ccc(OC)c(OC)c2)nc2ccccc12	none
Cc1cc(OCc2nc(N)nc(N)c2-c2ccc(Cl)c(Cl)c2)ccc1[N+](=O)[O-]	none (no result: Mdm2-MdmX inh, Jurkat NFkB inh, 697 NFkB inh)
COc1ccc(/C=N/NC(=O)c2[nH]c3ccc(Br)cc3c2-c2ccccc2)c(C(=O)O)c1OC	none
O=C(Nc1ccc(S(=O)(=O)N2CCCC2)cc1)c1ccc(CN2CCOCC2)cc1	none
O=C(CC[C@H]1O[C@@H](n2cnc3c(NC(=O)c4ccccc4)ncnc32)[C@H](O)[C@@H]1O)NCc1ccc2c(c1)OCO2	none (no result: Mdm2-MdmX inh, Gli-Sufu antag, Jurkat NFkB inh, 697 NFkB inh)
COc1ccc(-c2nc3c(c(SCC(=O)Nc4cccc(O)c4)n2)Cc2c(CO)cnc(C)c2O3)cc1	none
CN(C)CCCN(C(=O)c1ccc(S(=O)(=O)N(C)C)cc1)c1nc2cc3c(cc2s1)OCO3	none
CCCC(=O)N1CCCC1(C)C(=O)Nc1ccc2cn[nH]c2c1 (stereo not given)	none (no result: Mdm2-MdmX inh, Gli-Sufu antag, Jurkat NFkB inh, 697 NFkB inh)
Cc1cc(S(=O)(=O)NCc2ccncc2)c(C)cc1Br	Gli-Sufu antag 66 | Gli-Sufu confirm 62 | Gli cytotox inactive | Wnt3a cs 38
CC(NCC(O)COc1ccc(Br)cc1)c1ccccc1 (stereo not given)	Gli-Sufu antag 58 | Gli-Sufu confirm inactive | Gli cytotox inactive | Wnt3a cs inactive
CCN(CC)C(=O)C1CCCN(C(=O)c2cc(COc3cccc(OC)c3)on2)C1 (stereo not given)	none
CC(C)[C@H](NC(N)=O)C(=O)Nc1ccc(F)c(Cl)c1	none | Gli-Sufu confirm inactive | Gli cytotox inactive | Wnt3a cs inactive
COc1ccc(Nc2cc(Nc3ccc(OC)cc3)ncn2)cc1	none
Cn1c(=O)c2c(nc(C(O)c3ccccc3)n2C)n(C)c1=O (stereo not given)	none (no result: Mdm2-MdmX inh, Jurkat NFkB inh, 697 NFkB inh)
O=C(Nc1cccs1)Nc1c(F)c(F)c(F)c(F)c1F	Gli-Sufu antag 67 | Gli-Sufu confirm 72 | Gli cytotox 27 | Wnt3a cs 39
O=C(Cc1ncc(C(F)(F)F)cc1Cl)NCCc1ccccn1	Gli-Sufu antag 55 | Gli-Sufu confirm inactive | Gli cytotox inactive | Wnt3a cs inactive
COc1ccccc1N(CC(=O)Nc1ccccc1C)S(C)(=O)=O	none
CC1(C(=O)Nc2ccc3[nH]ncc3c2)CCN1C(=O)CCc1ccccc1 (stereo not given)	none (no result: Mdm2-MdmX inh, Gli-Sufu antag, Jurkat NFkB inh, 697 NFkB inh)
CSCCC(NC(=O)c1ccco1)C(=O)N1CC(C)OC(C)C1 (stereo not given)	Gli-Sufu antag 58 | Gli-Sufu confirm inactive | Gli cytotox inactive | Wnt3a cs inactive
O=C(Cn1cnc2ccccc2c1=O)Nc1ccc(S(=O)(=O)N2CCOCC2)cc1	none
CC(C)c1ccc(C(O)c2cnc(C(C)C)n2C)cc1 (stereo not given)	Gli-Sufu antag 95 | Gli-Sufu confirm inactive | Gli cytotox inactive | Wnt3a cs inactive
COc1ccc(-c2cn(-c3ccccc3)c3[n+]2CCS3)cc1	Gli-Sufu antag 81 | Gli-Sufu confirm 82 | Gli cytotox 33 | Wnt3a cs 30
COCCNC(=O)C1(C)CCCN(C(=O)c2cc(C)oc2C)C1 (stereo not given)	none (no result: Mdm2-MdmX inh, Gli-Sufu antag, Jurkat NFkB inh, 697 NFkB inh)
O=C(Nc1ccccc1)C1=C[C@@H](C2CCCCC2)C[C@@H](OCCCCO)O1	Gli-Sufu antag 68 | Gli-Sufu confirm 80 | Gli cytotox inactive | Wnt3a cs inactive
Cc1cc(C)cc(CC(=O)N2CCC2(C)C(=O)NS(=O)(=O)c2cccc(OC(F)F)c2)c1 (stereo not given)	none (no result: Mdm2-MdmX inh, Gli-Sufu antag, Jurkat NFkB inh, 697 NFkB inh)
Cc1cccc(-c2nc(NCCCN(C)C)c3ccccc3n2)c1	Gli-Sufu antag 55.0 | Gli-Sufu confirm inactive | Gli cytotox inactive | Wnt3a cs inactive
CC(=O)Nc1cccc(C(=O)Nc2cccc3ncccc23)c1	Gli-Sufu antag 86 | Gli-Sufu confirm inactive | Gli cytotox inactive | Wnt3a cs inactive
CCOC(=O)C1CCCN(CC(O)COC(c2ccccc2)c2ccccc2)C1 (stereo not given)	Gli-Sufu antag 70 | Gli-Sufu confirm inactive | Gli cytotox inactive | Wnt3a cs inactive
COc1ccccc1N(Cc1ccccc1)S(=O)(=O)c1cccc(C(=O)Nc2ccc(C(C)=O)cc2)c1	none
COc1ccc(CC(=O)NNC(=O)CCC(=O)Nc2cc(C)ccc2C)cc1	Gli-Sufu antag 82.3 | Gli-Sufu confirm inactive | Gli cytotox inactive | Wnt3a cs inactive
O=C(Nc1ccccc1Cl)C1CCCN(S(=O)(=O)c2cccc3cccnc23)C1 (stereo not given)	Gli-Sufu antag 75.6 | Gli-Sufu confirm inactive | Gli cytotox inactive | Wnt3a cs inactive
O=C(c1ccc(-c2ccccc2)cc1)C1CCCN(Cc2ccncc2)C1 (stereo not given)	none | Gli-Sufu confirm inactive | Gli cytotox inactive | Wnt3a cs inactive
O=C(NCCc1ccccc1)C1CCC(CNS(=O)(=O)c2ccccc2)CC1 (stereo not given)	none | Gli-Sufu confirm inactive | Gli cytotox inactive | Wnt3a cs inactive
Cc1nc2ccc(NC(=O)c3ccc(Cl)nc3)cc2s1	none
COc1ccccc1CN(C(=O)Cc1cccs1)C(C(=O)NC1CCCC1)c1ccncc1 (stereo not given)	Gli-Sufu antag 56 | Gli-Sufu confirm inactive | Gli cytotox 27 | Wnt3a cs inactive
CCS(=O)(=O)N1CCC2(CC1)OCCN2S(=O)(=O)c1ccc(C)cc1	none
COc1cc2nc(=S)n3[nH]c(CCn4nc(C)cc4C)nc3c2cc1OC	Gli-Sufu antag 68 | Gli-Sufu confirm inactive | Gli cytotox inactive | Wnt3a cs inactive
COc1ccc(-c2cc(N)n(S(=O)(=O)c3ccc(C)cc3)n2)c(OC)c1	none
O=C1OC(=O)c2cc([N+](=O)[O-])ccc21	none
Cc1ccc(/C=N/NC(=O)CSc2nc3ccccc3c(=O)n2-c2ccccc2)s1	none
N#C/C(=C\c1ccccc1)c1ccccn1	none
Nc1nc(=O)n(C2CC(O)C(CO)O2)cc1F (stereo not given)	Gli-Sufu antag 65.7 (no result: Mdm2-MdmX inh, Jurkat NFkB inh, 697 NFkB inh) | Gli-Sufu confirm 46.5 | Gli cytotox inactive | Wnt3a cs 45.2
COc1cc(C)c(C2NC(=O)c3ccccc3N2)cc1C (stereo not given)	none (no result: Mdm2-MdmX inh, Jurkat NFkB inh, 697 NFkB inh)

Source: PubChem
